From the supplement of paper PMC6555819

Columns and labels:
Assay in all cases: PBM binding z-score (relative to random genomic background probes); higher = stronger binding; sequences stand for … in GC…GCGATTGACAGCGTAGAATGAAGG
[1] = tested on: FXR:RXRa (NR concentration 270 nM, RXRa partner concentration 90 nM)
Outline: (§1)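 Antibodies against each partner of ligand-free nuclear receptor dimers (one per run) detected binding on custom Agilent 4×180K protein-binding microarrays after 1 h incubation. The double-stranded probes had 34-nt variable regions carrying direct-repeat seeds, single-nucleotide variants, half-site ablations and random human genomic background sequences. Binding z-scores, from regression-normalized fluorescence, use the random background probes as reference.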

[2] = tested on: LXRa:RXRa (NR concentration 270 nM, RXRa partner concentration 90 nM)
Outline: as §1

[3] = tested on: LXRa homodimer (NR concentration 270 nM)
Outline: as §1

[4] = tested on: LXRb:RXRa (NR concentration 270 nM, RXRa partner concentration 90 nM)
Outline: as §1

[5] = tested on: LXRb homodimer (NR concentration 270 nM)
Outline: as §1

[6] = tested on: PPARa:RXRa (NR concentration 270 nM, RXRa partner concentration 90 nM)
Outline: as §1

[7] = tested on: PPARg:RXRa (NR concentration 180 nM, RXRa partner concentration 90 nM)
Outline: as §1

[8] = tested on: PPARg:RXRa 270nM:90nM, anti-RXR (NR concentration 270 nM, RXRa partner concentration 90 nM)
Outline: as §1

[9] = tested on: PPARg:RXRa 30nM:10nM, anti-RXR (NR concentration 30 nM, RXRa partner concentration 10 nM)
Outline: as §1

[10] = tested on: PPARg:RXRa 90nM:30nM, anti-RXR (NR concentration 90 nM, RXRa partner concentration 30 nM)
Outline: as §1

Sequence	PBM binding z-score [1]	PBM binding z-score [2]	PBM binding z-score [3]	PBM binding z-score [4]	PBM binding z-score [5]	PBM binding z-score [6]	PBM binding z-score [7]	PBM binding z-score [8]	PBM binding z-score [9]	PBM binding z-score [10]
CTCGAAAAGTCGGTTGAGGTGAGTATACGGATAA	0.673	0.0454	-0.319	-4.02e-05	-0.053	0.458	-0.07	-0.172	0.085	-0.0769
TCTGCTAAGTCAACGATGGTCAGCTAATCTGCTA	-0.531	-0.432	-0.993	-0.553	-0.721	-0.269	-0.51	0.278	1.33	0.924
GCGCCTGGGGCAAAGCAGGTTACCATAAGGTTGG	0.19	-0.148	-0.679	-0.341	-1.26	0.474	0.0826	-0.405	-0.693	-0.771
TCGAGTAGGTTACCAATGGGGCCTTCAGCTTTCT	-0.184	0.128	-0.933	-0.0136	-1.01	0.918	-0.264	0.957	0.922	0.958
TCTTGTAGATCAAGCAGGTCAAGAAAGCCTGAGT	0.916	1.2	0.357	1.67	-0.193	2.29	0.0976	1.6	2.11	2.16
AGAATGAGGTTATTAAGATCATGGAATTGCGGTC	1.63	1.62	0.0389	1.29	-0.00587	2.75	1.91	2.37	0.464	1.49
CCTACTGGGCCATGAGGTCATTGATATCAACGTT	3.57	2.77	1.87	3.24	-0.168	4.19	4.59	4.66	2.55	4.53
TCCTATAGGTAAAAGGTGAAAGTCGGTGTGGTAA	2.04	1.54	-0.461	1.82	-0.544	4.65	7.68	7.41	7.38	8.23
TAGCCTAGGTCAGATCGGCCCAGTATACGCTATA	1.44	1.09	-0.637	0.955	-0.183	1.87	1.07	0.986	-0.286	0.142
CCAGACAGGTGAAAGGTAATTCAGTCTGGTACGC	0.605	0.764	-0.068	0.645	-0.433	3.29	5.24	5.83	4.2	5.95
TCTTGTAGATCAACACGAGGTTAAGAAAGATCGA	0.233	1.58	0.248	1.01	-0.293	1.55	0.0854	1.33	2.58	1.94
ACTAGCACGCCAAGGGTCACTCAAGATTAGTCCG	2.79	3.15	0.382	3.1	-0.324	3.64	2.48	3.7	1.47	3.3
CCAGACAGGGGAGAAGGTAACTCAGCCTCGATTA	-0.354	-0.331	-0.147	-0.0664	-0.72	-0.0873	0.239	0.0493	-0.552	0.0211
TCTTGTAGATCAAAGGTTAAGCAAGCCGAAGCCT	1.32	2.21	0.224	2.12	-0.28	5.08	8.51	8.42	9.42	9.87
ACATGTAGGTTAAGGGTCATTCAGGTTGGTTCGC	5.47	4.89	3.12	4.5	1.95	6.02	11.1	9.37	8.78	11
CGTCCAAGGTCAGCAGTTCAGTGAAAGCGACGTG	5.17	3.5	0.594	2.73	-0.167	4.42	2.78	3.37	0.482	1.82
CGCCCAAGGTCAGAGAGGTCAGTGAATGCCGAGT	6.04	4.89	3.24	4.24	-0.135	4.86	3.1	4.03	0.767	2.55
TCTAGCAGGCCAGAGTGTCACTCAAGAGGTACGG	-0.276	-0.311	-1.03	-0.712	-1.41	0.336	0.89	1.81	1.93	1.97
ATGTCTAGGTAACCAAGTTCAGTGAATGCCGAAC	0.425	0.708	0.547	0.184	0.286	1.08	0.622	0.664	-0.0406	0.432
AATACAGGGTCATCGTAGGCCCGAGTACGCACAG	6.78	5.81	2.32	3.99	0.935	5.82	6.57	6.13	2.54	5.01
CCAGACATGTGAGAAGGTAACTCAGCCTCGATTA	-0.141	0.0863	0.298	-0.057	0.106	-0.106	0.462	-0.748	-0.305	-0.419
GCTATTAGTTGAAAGGGCGACCGAATGATTCTCG	-0.184	0.0609	-0.118	0.0118	-0.239	0.973	1.72	3.27	1.2	3.05
CAAACTAGATCAAAGGTCAAAGTCGAGCCAACCA	5.73	5.82	5.07	5.77	3.09	6.79	11.4	10.2	11.1	11.9
AATACAGGGTCATCGTGGGCCAGAGTACGCACAG	7.26	6.08	2.41	4.65	0.911	5.96	6.73	5.81	2.73	4.56
